# Screening data deposited in PubChem by National Center for Advancing Translational Sciences (NCATS).
# An excerpt weighted towards active compounds, which were near 19% of everything screened.
# HT1080-NT tox = kills 2HG-producing HT-1080-NT fibrosarcoma cells; HT-1080-NT fibrosarcoma viability, CellTiter-Glo ATP luminescence, 48 h; 360,000 compounds, 1.6% hits; Potency, µM (titrated, usually from 46.1 µM), for inactives: at the top dose activity, negative = less viability, actives largely listed as cytotoxic;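 also: NT is the 2HG producing partner of a matched IDH1 knockdown line; potency is read from the fitted curve at half-maximal effect; 0% = DMSO-treated cells and -100% = media-only wells without cells; nearly all actives have a fitted effect of over 55% in size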
#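 HT-1080-NT; 750 cells/well; 5% FBS RPMI; 48 h compound, 37 degrees C; CellTiter-Glo luminescence; curve fitting and curve-class assignment.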
# DT40 TDP1 CPT = DT40-hTDP1 cell growth loss with CPT; Potency, µM (series often up to 46.2 µM), for the others: top-dose activity change, negative = growth inhibition, most hits filed as inhibitors; 420,000 compounds, 12% hits; chicken DT40 Tdp1-/-;hTDP1 cells + 20 nM CPT, ATP luminescence, 48 h; also: potency is read from the fitted curve at half-maximal effect; nearly all actives have a fitted effect of over 55% in size
#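 Chicken DT40 Tdp1-/- cells complemented with human TDP1, 400 cells/well, exposed to compounds plus 20 nM camptothecin for at least 48 h at 37 C; viability read as ATP content by CellTiter-Glo luminescence.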
# DT40 TDP1 no CPT = qHTS for Inhibitors of human tyrosyl-DNA phosphodiesterase 1 (TDP1): qHTS in cells in absence of CPT. DT40 Tdp1-/- hTDP1 cells, no CPT, ATP luminescence, 48 h. Potency, µM (doses to about 46.2 µM), without a hit: at the top dose activity change, negative = growth inhibition, most hits filed as inhibitors. 420,000 compounds, 15% hits. AID 686978, 2013; also: potency is read from the fitted curve at half-maximal effect; nearly all actives have a fitted effect of over 55% in size
#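 Compound effects on proliferation are scored in DT40 Tdp1-/-;hTDP1 cells in the absence of CPT. ATP levels (CellTiter-Glo luminescence) are recorded after a ≥48 hr, 37 °C incubation.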
# HT1080 IDH1KD tx = kills HT-1080 cells with IDH1 knockdown; 360,000 compounds, 2% hits; AID 686971; Potency, µM (series often up to 46.1 µM), inactives show top-dose activity, negative = toxicity, actives largely listed as cytotoxic; HT-1080 IDH1 knockdown viability, ATP luminescence, 48 h;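 also: potency is read from the fitted curve at half-maximal effect; 0% = DMSO wells and -100% = cell-free medium wells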
#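 In this qHTS, HT-1080 cells depleted of IDH1 are exposed for 48 h at 37 °C to compound titrations. Toxicity is scored from CellTiter-Glo luminescence, with DMSO as full viability and medium alone as none.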
# IL-1B inflam inh = inflammasome signaling inhibition, IL-1 beta readout. AID 743279. 360,000 compounds, 4.7% hits. activity change, % at 57.5 µM. THP-1 LPS/ATP IL-1B secretion, AlphaLISA, 16 h; active compounds read low; in the data active = activity change below about -50%; inconclusive = mostly about -30% to -49%
#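 Secreted IL-1B measured by AlphaLISA bead assay after 16 h compound exposure of THP-1 cells; compounds (final up to 57.5 uM) added 1 h before LPS (250 ng/mL) and ATP (1.25 mM) stimulation; lower signal means less secretion.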
# * = called active by the depositor; ? = inconclusive; · = no result given; [ ] = dose if it differs, or a comment. Unless noted, calls follow the shape of the dose curve; as a rule, active = well fitted curve in the direction sought with a large enough effect; inconclusive = small, poorly fitted or top-dose-only effect, or another doubt; inactive = no such curve, though single readings can be large; an effect the other way counts as inactive or inconclusive. Unless noted, % is scaled to controls: 0 for no effect and ±100 for the full control effect.
SMILES,HT1080-NT tox,DT40 TDP1 CPT,DT40 TDP1 no CPT,HT1080 IDH1KD tx,IL-1B inflam inh
N#C/C(=C1/C(=O)Nc2ccc(Br)cc21)c1ccccn1,11%,?,?,7%,-62*
CCc1cc(C(=O)N/N=C/c2ccc(O)cc2)c2ccccc2n1,?,-27%,8.2µM*,?,21
CCCCc1ccc(S(=O)(=O)N2CCN(C(=O)c3ccco3)CC2)cc1,0%,?,8.2µM*,-4%,?
Cc1cccc2cc(CN(Cc3ccco3)C(=O)NC3CCCCC3)c(=O)[nH]c12,-4%,?,-29%,-2%,?
COc1ccc(-c2sc3cc4c(cc3c2C#Cc2cncn2C)OCO4)cc1,-1%,26µM*,15µM*,-1%,-4
Cc1ccc(C(=O)NNC(=S)NC(=O)c2ccc(Cl)cc2)cc1,-28%,16µM*,?,?,70
CC1(c2ccc(OC(F)F)cc2)NC(=O)N(/N=C/c2c(O)ccc3ccccc23)C1=O (stereo not given),?,-13%,-35%,?,9
O=C(NCCCN1CCCCCC1)c1ccc2c(Cl)c3c(nc2c1)CCCC3,-9%,-90%,-75%,?,-71*
CCc1ccccc1Nc1nc2ccccc2[nH]1,-21%,?,15µM*,?,-5
CCCC[C@@H]1CNC(=O)C(=O)N1CCCCC1CCCCC1,-2%,?,?,-12%,0
CCC1=Nc2cc(C(=O)NCc3ccco3)ccc2Sc2ccc(C)cc21,1.3µM*,1.5µM*,1.3µM*,1.3µM*,3
c1ccc2c(c1)[nH]c1nc(SCCN3CCOCC3)nnc12,-2%,-21%,?,-3%,28
CCOc1ccc(CCNC(=O)c2cc3c(s2)-c2c(C)cccc2OC3)cc1,·,-21%,-28%,·,·
CCOC(=O)c1c(NC(=O)CSc2nnc(C)s2)sc2c1CCC(C)C2 (stereo not given),-31%,?,21µM*,-7%[9.24 µM],-10
NC(=O)c1c(N)[nH]c(C(=O)c2ccccc2)c1-c1ccccc1Br,21%,?,18µM*,12%,26
Cc1cccc(CCNC(=O)c2nc(-c3ccc(Cl)cc3)n3c2CCCCC3)c1,·,10µM*,9.2µM*,·,·
COCCN(CCOC)S(=O)(=O)c1ccc(C(=O)Nc2c(C)n(C)n(-c3ccccc3)c2=O)cc1,6%,1%,3%,14%,8
O=C(Cc1ccc([N+](=O)[O-])cc1)N/N=C/c1ccc([N+](=O)[O-])o1,?,10µM*,9.2µM*,?,11
CN(c1ccc(OCCOc2ccccc2Cl)cc1)S(=O)(=O)c1ccccc1,-4%,?,2.9µM*,-10%,13
O=S(=O)(c1ccc(Br)s1)N1CCN(c2ccnc3cc(Cl)ccc23)CC1,-19%,?,18µM*,?,·
CSCCC(NS(=O)(=O)c1ccc2c(c1)OCCO2)C(=O)NCCc1ccccn1 (stereo not given),10%,-8%,-2%,8%,-5
COc1ccc(OC)c(CN2C(=O)CN(S(C)(=O)=O)CC2(C)C(=O)Nc2c(C)cccc2C)c1 (stereo not given),9%,7%,-3%,3%,-8
CCN(CC1COc2ccccc2O1)S(=O)(=O)c1ccc(C)cc1 (stereo not given),0%,?,?,-16%,-1
Cc1cccn2c(=O)c(/C=C(\C#N)S(=O)(=O)c3ccccc3)c(Oc3ccc(Cl)cc3)nc12,-1%,?,18µM*,0%,-8
Cc1ccc2nc(NCCCO)nc(-c3ccccc3)c2c1,?,13µM*,12µM*,?,-4
SMILES,HT1080-NT tox,DT40 TDP1 CPT,DT40 TDP1 no CPT,HT1080 IDH1KD tx,IL-1B inflam inh
CN(C)CCCNc1cc(C(C)(C)C)nc2c(-c3ccc(Cl)cc3)cnn12,18µM*,13µM*,?,12µM*,-105*
COc1ccc(CNC(=O)C2CC(c3ccc(OC)cc3)=NO2)cc1 (stereo not given),-1%,?,-15%,-9%,9
CC1CN(C(=O)c2cc(S(=O)(=O)N3CCCC3)c(Cl)cc2Cl)CC(C)O1 (stereo not given),-1%,13µM*,18µM*,-6%,0
O=C(NNC(=O)c1ccccc1-n1cccc1)c1cccnc1,3%,-4%,-23%,3%,10
O=C(NCC(=O)N(c1cccnc1)C(C(=O)NC1CCCC1)c1ccccc1F)c1ccco1 (stereo not given),16%,-13%,-27%,13%,8
COc1ccc([C@H]2C[C@H](n3cc(-c4ccc(F)cc4)nn3)[C@@H](O)CN2C(=O)C2CCCCC2)cc1,-17%,?,18µM*,-15%,-7
CCOc1ccc(NC(=O)C2CCCN(S(=O)(=O)c3ccc(Br)s3)C2)cc1 (stereo not given),·,-15%,-30%,·,·
COc1ccccc1-c1nnc(NC(=O)CSc2nncn2C)s1,-1%,4%,5%,-17%,0
O=C(O)CCCCCNc1nc(=S)[nH]c2ccccc12,-4%,-7%,-14%,-7%,53
O=C(NCc1cccs1)C1CC(c2ccccc2O)=NO1 (stereo not given),-15%,21µM*,?,-2%,19
Cc1c(C(=O)NCc2cccc([N+](=O)[O-])c2)sc(=O)n1Cc1ccccc1F,5%,?,?,-19%,?
CC(C)CC(C(=O)NCC1CCN(Cc2ccc(F)cc2)CC1)N1Cc2ccccc2C1=O (stereo not given),·,23µM*,21µM*,·,·
O=[N+]([O-])c1ccc(C(O)C[n+]2ccccc2)cc1 (stereo not given),-20%,-4%,9%,1%,-6
Cc1cc(C(=O)COC(=O)c2cccc(O)c2)c(C)n1C1CC1,-10%,?,?,-27%,-6
COc1ccc(-c2nnc3ccc(SC(C(C)=O)C(C)=O)nn23)cc1OC,-22%,18µM*,?,-8%,16
O=C(Cc1ccccc1[N+](=O)[O-])N1CCN(c2ccc(F)cc2)CC1,6%,-28%,-21%,-1%,12
COc1ccc(C(C)=NNC(=O)c2cccc(S(=O)(=O)N3CCCC3)c2)cc1,-5%,-29%,-27%,-10%,15
